Screen size: about 340,000 compounds; about 4,200 (1.2%) were called active. Many of the other results were omitted from the sample, so actives are more common in it than they were. A number with no mark means an inactive call.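 Rule for the calls: active = inhibition above the mean of all tested compounds plus 3 SD (cut at about 24% in these data); inactive = the rest.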

Broadly, the inhibition is the drop in the measured response relative to a control, in per cent.

Chain of Platelet-activating factor acetylhydrolase IB subunit alpha2 (Homo sapiens) (P68402 whole entry, looked up): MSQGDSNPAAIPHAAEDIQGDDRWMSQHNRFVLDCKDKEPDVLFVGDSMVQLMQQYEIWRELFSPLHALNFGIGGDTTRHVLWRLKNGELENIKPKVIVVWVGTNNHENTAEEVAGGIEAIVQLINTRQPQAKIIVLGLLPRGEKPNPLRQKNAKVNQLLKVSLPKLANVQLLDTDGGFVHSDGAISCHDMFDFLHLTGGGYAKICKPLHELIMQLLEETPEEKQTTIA

This assay concerns the target Platelet-activating factor acetylhydrolase IB subunit alpha2 (Homo sapiens) (UniProt P68402). The assay is described as follows: PAFAH1B2 enzyme inhibitors, primary screen, biochemical, fluorescence polarization, human (AID 492953).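 Note: 0% = enzyme with DMSO and 100% = wells lacking PAFAH1B2.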 The conditions noted are these: recombinant PAFAH1B2, FP-rhodamine activity probe, at 3.39 µM, active compounds read high.
With `C=CCn1c(C23CC4CC(CC(C4)C2)C3)n[nH]c1=S`, the inhibition was 29.8% (active).

`Cc1cc(OC(=O)c2ccc(OC(C)C)cc2)c([N+](=O)[O-])c(=O)[nH]1`: the inhibition is 1.4%.

Consider `Cc1nc2nc(C)c(NS(=O)(=O)c3ccc(C(C)(C)C)cc3)c(=O)n2[nH]1`, for which the inhibition is 16.3%. Under `CC1CC(=S)Nc2ccccc2N1Cc1ccccc1` (stereo not drawn) stands 7.13%; under `O=S(=O)(Nc1ncnc2sccc12)c1cccc(F)c1`, -0.25%. For `CCCNC(=O)CN(Cc1ccccc1F)S(=O)(=O)c1ccc(C)cc1`, the inhibition was 4.33%.

Consider `Cc1cc(Br)ccc1SCC(=O)OCC(=O)NCc1ccc2c(c1)OCO2`, for which the inhibition was 25.2% (active). Turning to `N#Cc1ccc(C(c2nnnn2CCc2ccccc2)N2CCCCCC2)cc1` (stereo not drawn), the inhibition was 25.7% (active). Under `O=C(CNC(=O)Cc1ccccc1)N=Nc1c(O)[nH]c2ccc(Br)cc12` stands -1.85%; under `O=C(NCc1cccc(C(F)(F)F)c1)c1cccc(S(=O)(=O)N2CCN(Cc3ccccc3)CC2)c1`, -9.49%. The value for `CCOC(=O)c1c(C)nc2c(c1C)c(=O)oc1ccccc12` was 4.46%; that for `C/C(=N\Nc1ccc(Cl)nn1)c1ccccc1O` was -0.23%; that for `Fc1ccc(/C=N/Nc2nc(-c3cccnc3)nc3ccccc23)cc1` was 25.3% (active). The value for `C=CC[C@@H](CC(=O)N[C@H](CO)Cc1ccccc1)C(=O)N[C@@H](COC(=O)[C@@H](CC=C)Cc1ccc(F)cc1)Cc1c[nH]c2ccccc12` was -1.64%.

Regarding `Cc1cc(C)cc(NC(=O)C(OC(=O)c2ccc(O)cc2)c2ccccc2)c1` (stereo not drawn), the inhibition was -4.34%. The value for `Cc1ccc(S(=O)(=O)NCCNC(C)c2ccc(Br)cc2)cc1` (stereo not drawn) was 23%; that for `O=C(COc1cccc(-n2cnnn2)c1)NCCC1=CCCCC1` was 10.3%; that for `Cc1ccc(S(=O)(=O)N(CCCN(C)C)Cc2ccc3c(c2)OCO3)cc1` was 1.52%.

In the case of `COc1ccc(S(=O)(=O)N2CCOCC2)cc1C(=O)NC1CCCCC1`, the inhibition is 2.51%. The value for `CC12CCC(=O)N1C(C(=O)NCCN1C(=O)S/C(=C\c3ccccc3F)C1=O)CS2` (stereo not drawn) was -0.86%; that for `O=C(COc1ccc(Cl)cc1)NCCS(=O)(=O)N1CCN(c2ccc(F)cc2)CC1` was 28.6% (active). The value for `CCc1ccc(NC(=O)CN2C(=O)CSC2=O)cc1` was 4.64%; that for `Cc1cc2oc(=O)cc(CN3CCN(Cc4ccccc4)CC3)c2cc1C` was -2.46%; that for `CCn1c(SCC(=O)Nc2cccc(F)c2)nnc1-c1cc2cc(Br)ccc2o1` was -4.23%. In the case of `CCOC(=O)c1[nH]c(C)c(C(=O)OCC(=O)N2c3ccccc3CC2C)c1C` (stereo not drawn), the inhibition was 3.77%. The value for `O=C1Nc2cc(Cl)c(Cl)cc2N(O)N1c1cc(Cl)cc(Cl)c1` was 6.99%. Take `COc1ccc(-c2cc(C(=O)NC(Cc3c[nH]c4ccccc34)C(=O)O)c(C)o2)cc1OC` (stereo not drawn): the inhibition is 9.21%. The value for `COc1ccc(CCNS(=O)(=O)c2cn(C)nc2C)cc1` was 2.66%. Under `CCN(C(=O)COC(=O)c1cc(NS(=O)(=O)c2ccc(Cl)c([N+](=O)[O-])c2)ccc1O)C1CCCCC1` stands 45.9% (active); under `O=C(CC(=O)c1cccnc1)c1ccccc1`, 0.07%; under `Cc1cc(=O)cc(C)n1-c1ccc(Cl)c(Cl)c1`, 4.86%. The value for `COCCSc1nnc(NC(=O)c2cc(OC)c(OC)cc2[N+](=O)[O-])s1` was 4.45%. Consider `CN(Cc1cc2cc(F)ccc2[nH]1)Cc1nc(-c2cnccn2)no1`, for which the inhibition is 3.21%. With `COc1cc(CNc2ncn[nH]2)ccc1OCc1ccccc1C`, the inhibition was -0.89%. The value for `CCc1ccc2[nH]c(=O)c(Cc3ccccc3)c(O)c2c1` was 24.7% (active); that for `O=C(Nc1ccc2ccccc2c1[N+](=O)[O-])c1ccccc1` was 5.08%. The value for `Cc1ccc(S(=O)(=O)NC(=O)N2CCCN(Cc3ccc(F)cc3)CC2)cc1` was 9.06%. The value for `N/C(=N\OC(=O)CCc1ccccc1)c1cccnc1` was 1.52%; that for `O=c1[nH]c2ccccc2s1` was 4.32%. On to `CCCCNC(=O)CN1C(=O)NC(Cc2ccccc2)(Cc2ccccc2)C1=O`, for which the inhibition was 2.58%. Under `Cc1cc(=O)[nH]c(SCc2cc(Cl)ccc2OC(F)F)n1` stands 26.4% (active).

As to `O=C(O)CCSc1nnc(-c2ccccc2)n1-c1ccccc1`, the inhibition is 24.4% (active).

For `O=C(NC1=CC(=O)c2ccccc2C1=O)c1ccccc1`, the inhibition is 17%. The value for `CCC1(CC)Cc2ccccc2-c2nc(CCl)[nH]c(=O)c21` was 4.98%; that for `CC/C(=C(/c1ccccc1)c1ccc(OCC[N+](C)(C)C)cc1)c1ccccc1` was 8.4%. The value for `Cc1ccc2c(O)c(Cc3ccccc3)c(=O)[nH]c2n1` was 0.81%; that for `CCn1c(CNC(=O)c2cc(OC)c(OC)c(OC)c2)cc2cc(C)ccc21` was 2.65%; that for `CCCc1cc(=O)n2[nH]c(SCc3ccccc3)nc2n1` was 13.6%.

Consider `CCOC(=O)CN/C=C(\C#N)c1ccc(F)cc1`, for which the inhibition is -0.66%. Under `Cc1cc2oc(=O)cc(CN(C)Cc3ccc(OC(F)F)cc3)c2cc1Cl` stands -0.62%; under `COc1cc2c(cc1OC)C(Cc1cc(OC)c(OC)cc1[N+](=O)[O-])=NCC2`, 0.33%.

As for `CCOCCOC(=O)C1=C(C)NC(=O)NC1c1ccc2c(c1)OCO2` (stereo not drawn), the inhibition is -0.7%. The value for `Cc1ccc(NC(=O)CCCNC(=O)c2ccc(Cl)cc2)cc1S(=O)(=O)N1CCOCC1` was 2.83%. Turning to `CC(Oc1ccc2c(-c3ccccc3)cc(=O)oc2c1)C(=O)NC(Cc1c[nH]c2ccccc12)C(=O)O` (stereo not drawn), the inhibition is 69.3% (active). With `Cc1ccc(C2CC(c3cccc(Br)c3)n3nc(N)nc3N2)cc1` (stereo not drawn), the inhibition was 0.4%. Turning to `CCOc1ccc(CC(=O)NCCS(=O)(=O)N2CCN(c3ccccc3)CC2)cc1`, the inhibition was 1.28%. Take `Cc1ccc(C(=O)N/C(=C/c2ccc(-c3cccc([N+](=O)[O-])c3)o2)C(=O)NCCCN(C)C)cc1`: the inhibition was 1.95%. Consider `CN(C)C(=O)COC(=O)c1cccc(S(=O)(=O)N2CC3(C)CC2CC(C)(C)C3)c1` (stereo not drawn), for which the inhibition is 15.9%.
